Data published in PubChem BioAssay AID1159580 (chemical genetic matrix, 2015).
“And” between values parts separate entries of the source, which are not always exact repeats. Equal entries are not always repeated. The campaign covered roughly 5,500 compounds. About 2,000 (36%) were called active. About 18% were inconclusive and are not listed. Rule as the data show it: active = normalized growth mostly below about 0.91 (no sharp cut-off); inconclusive = no clear call, values can overlap the other calls; inactive = mostly above about 0.92. Some of the results follow.

Experiment: chemical genetic growth profiling, strain panel (AID 1159580);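 also: tested at 20 µM; growth read once vehicle control cultures reached saturation at 30 °C; 1 = growth at the plate median or of vehicle wells; lower values mean less growth of the strain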
Settings: S. cerevisiae deletion strains, growth OD

Measured: normalized growth

COc1cc(O)cc(OC)c1OC
inactive: locus YAL013W, strain DEP1, stronger effect = lower value 1.05 | locus YAL021C, strain ccr4, stronger effect = lower value 0.982 | locus YAL026C, strain drs2, stronger effect = lower value 0.974 | locus YAL030W, strain snc1, stronger effect = lower value 0.977 | locus YBL061C, strain skt5, stronger effect = lower value 0.98 | locus YBR009C, strain hhf1, stronger effect = lower value 0.964 | locus YBR021W, strain FUR4, stronger effect = lower value 1.01 | locus YBR023C, strain chs3, stronger effect = lower value 0.999 | locus YBR171W, strain sec66, stronger effect = lower value 0.978 | locus YBR229C, strain ROT2, stronger effect = lower value 1.01 | locus YBR231C, strain swc5, stronger effect = lower value 0.992 | locus YBR279W, strain paf1, stronger effect = lower value 0.992 | locus YCL011C, strain gbp2, stronger effect = lower value 0.969 | locus YCL016C, strain dcc1, stronger effect = lower value 0.997 | locus YCL029C, strain bik1, stronger effect = lower value 1.01 | locus YCL061C, strain MRC1, stronger effect = lower value 0.986 | locus YCL069W, strain vba3, stronger effect = lower value 0.978 | locus YCR088W, strain abp1, stronger effect = lower value 0.987 | locus YDL005C, strain med2, stronger effect = lower value 0.967 | locus YDL035C, strain GPR1, stronger effect = lower value 1.05 | locus YDL040C, strain nat1, stronger effect = lower value 0.989 | locus YDL074C, strain BRE1, stronger effect = lower value 1.04 | locus YDL101C, strain DUN1, stronger effect = lower value 1.02 | locus YDL134C, strain PPH21, stronger effect = lower value 1.01 | locus YDL185W, strain tfp1, stronger effect = lower value 1 | locus YDL192W, strain arf1, stronger effect = lower value 1.03 | locus YDR001C, strain nth1, stronger effect = lower value 0.972 | locus YDR069C, strain doa4, stronger effect = lower value 0.962 | locus YDR101C, strain arx1, stronger effect = lower value 1 | locus YDR137W, strain rgp1, stronger effect = lower value 0.998 | locus YDR159W, strain sac3, stronger effect = lower value 0.925 | locus YDR162C, strain NBP2, stronger effect = lower value 1.06 | locus YDR195W, strain ref2 0.918 | locus YDR297W, strain sur2, stronger effect = lower value 0.986 | locus YDR318W, strain mcm21, stronger effect = lower value 1.01 | locus YDR334W, strain swr1, stronger effect = lower value 0.975 | locus YDR335W, strain msn5, stronger effect = lower value 0.991 | locus YDR388W, stronger effect = lower value 1.01 | locus YDR392W, strain spt3, stronger effect = lower value 0.942 | locus YDR502C, strain sam2, stronger effect = lower value 0.999 | locus YEL003W, strain gim4, stronger effect = lower value 0.987 | locus YEL037C, strain rad23, stronger effect = lower value 0.988 | locus YEL061C, strain CIN8 (second series), stronger effect = lower value 0.961 | locus YEL061C, strain CIN8, stronger effect = lower value 1.02 | locus YER015W, strain faa2, stronger effect = lower value 1 | locus YER016W, strain bim1, stronger effect = lower value 0.995 | locus YER110C, stronger effect = lower value 1 | locus YER111C, strain swi4, stronger effect = lower value 0.967 | locus YER155C, strain BEM2 (second series), stronger effect = lower value 0.97 | locus YER155C, strain BEM2, stronger effect = lower value 1.02 | locus YER167W, strain BCK2, stronger effect = lower value 1.02 | locus YFR010W, strain ubp6, stronger effect = lower value 0.962 | locus YGL078C, strain dbp3, stronger effect = lower value 1.01 | locus YGL086W, strain mad1, stronger effect = lower value 1.01 | locus YGL167C, strain pmr1, stronger effect = lower value 0.954 | locus YGL173C, strain kem1, stronger effect = lower value 0.99 | locus YGL227W, strain vid30, stronger effect = lower value 0.97 | locus YGL240W, strain doc1, stronger effect = lower value 0.945 | locus YGL248W, strain PDE1, stronger effect = lower value 1.04 | locus YGL253W, strain hxk2, stronger effect = lower value 0.995 | locus YGR135W, strain pre9, stronger effect = lower value 1.01 | locus YGR252W, strain gcn5, stronger effect = lower value 1.03 | locus YHR013C, strain ard1, stronger effect = lower value 0.923 | locus YHR027C, strain rpn1, stronger effect = lower value 0.993 | locus YHR030C, strain SLT2, stronger effect = lower value 1.02 and 0.996 | locus YHR079C, strain IRE1 (second series), stronger effect = lower value 0.995 | locus YHR079C, strain IRE1, stronger effect = lower value 0.983 | locus YHR094C, strain hxt1, stronger effect = lower value 0.992 | locus YHR129C, strain ARP1, stronger effect = lower value 1.02 | locus YHR142W, strain chs7, stronger effect = lower value 1.01 | locus YHR200W, strain rpn10, stronger effect = lower value 1.01 | locus YIL066C, strain RNR3, stronger effect = lower value 1.03 | locus YIL073C, strain SPO22, stronger effect = lower value 1.06 | locus YIL125W, strain kgd1, stronger effect = lower value 1.01 | locus YIR030C, strain dcg1, stronger effect = lower value 1 | locus YJL092W, strain hpr5, stronger effect = lower value 0.982 | locus YJL095W, strain BCK1 (second series), stronger effect = lower value 0.996 | locus YJL095W, strain BCK1, stronger effect = lower value 1.05 and 0.999 | locus YJL115W, strain asf1, stronger effect = lower value 0.992 | locus YJL129C, strain trk1, stronger effect = lower value 0.97 | locus YJL134W, strain LCB3, stronger effect = lower value 1.03 | locus YJL154C, strain vps35, stronger effect = lower value 0.983 | locus YJL164C, strain tpk1, stronger effect = lower value 0.971 | locus YJL166W, strain qcr8, stronger effect = lower value 0.993 | locus YJL168C, strain set2, stronger effect = lower value 1.01 | locus YJL187C, strain SWE1 (second series), stronger effect = lower value 1.03 | locus YJL187C, strain SWE1, stronger effect = lower value 0.977 | locus YJR043C, strain POL32, stronger effect = lower value 1.05 | locus YJR066W, strain TOR1, stronger effect = lower value 0.905 | locus YKL009W, strain mrt4, stronger effect = lower value 1.05 | locus YKL068W, stronger effect = lower value 1.01 | locus YKL085W, strain MDH1 (second series), stronger effect = lower value 1.02 | locus YKL085W, strain MDH1, stronger effect = lower value 1.02 | locus YKL160W, strain elf1, stronger effect = lower value 1 | locus YKR001C, strain vps1, stronger effect = lower value 1.01 | locus YKR026C, strain gcn3, stronger effect = lower value 0.945 | locus YKR091W, strain srl3, stronger effect = lower value 0.968 | locus YLL001W, strain dnm1, stronger effect = lower value 0.994 | locus YLL026W, stronger effect = lower value 0.998 | locus YLL041C, strain sdh2, stronger effect = lower value 1 | locus YLR027C, strain aat2, stronger effect = lower value 0.986 | locus YLR039C, strain RIC1, stronger effect = lower value 1.11 | locus YLR058C, strain SHM2, stronger effect = lower value 1.03 | locus YLR102C, strain apc9, stronger effect = lower value 0.99 | locus YLR113W, strain HOG1, stronger effect = lower value 1.04 | locus YLR221C, strain rsa3, stronger effect = lower value 0.97 | locus YLR258W, strain gsy2, stronger effect = lower value 0.996 | locus YLR262C, strain YPT6 (second series), stronger effect = lower value 0.992 | locus YLR262C, strain YPT6, stronger effect = lower value 1.15 | locus YLR268W, strain sec22, stronger effect = lower value 1.03 | locus YLR320W, strain mms22, stronger effect = lower value 0.984 | locus YLR342W, strain FKS1 (second series), stronger effect = lower value 1.04 | locus YLR342W, strain FKS1, stronger effect = lower value 0.957 | locus YLR357W, strain rsc2, stronger effect = lower value 0.948 | locus YLR370C, strain arc18, stronger effect = lower value 0.955 | locus YLR371W, strain rom2, stronger effect = lower value 1 | locus YLR384C, strain iki3, stronger effect = lower value 0.937 | locus YLR418C, strain cdc73, stronger effect = lower value 1.01 | locus YML016C, strain PPZ1, stronger effect = lower value 1.02 | locus YML032C, strain rad52, stronger effect = lower value 1.01 | locus YML120C, strain ndi1, stronger effect = lower value 0.97 | locus YML124C, strain tub3, stronger effect = lower value 1.01 | locus YMR058W, strain fet3, stronger effect = lower value 0.97 | locus YMR078C, strain ctf18, stronger effect = lower value 1 | locus YMR125W, strain sto1, stronger effect = lower value 0.984 | locus YMR129W, stronger effect = lower value 0.962 | locus YMR205C, strain PFK2, stronger effect = lower value 0.95 | locus YMR223W, strain ubp8, stronger effect = lower value 0.993 | locus YMR231W, strain pep5, stronger effect = lower value 0.994 | locus YMR307W, strain GAS1, stronger effect = lower value 1.08 | locus YNL067W, strain RPL9B, stronger effect = lower value 1.03 | locus YNL071W, strain lat1, stronger effect = lower value 0.994 | locus YNL128W, strain TEP1, stronger effect = lower value 1.07 | locus YNL153C, strain GIM3, stronger effect = lower value 1.01 | locus YNL183C, strain NPR1, stronger effect = lower value 0.928 | locus YNL209W, strain ssb2, stronger effect = lower value 0.983 | locus YNL233W, strain BNI4, stronger effect = lower value 1.03 | locus YNL248C, strain rpa49, stronger effect = lower value 1 | locus YNL250W, strain rad50, stronger effect = lower value 1.03 | locus YNL271C, strain bni1, stronger effect = lower value 1.01 | locus YNL298W, strain CLA4, stronger effect = lower value 1 | locus YNL307C, strain MCK1, stronger effect = lower value 0.996 | locus YNL322C, strain KRE1 (second series), stronger effect = lower value 0.964 | locus YNR049C, strain mso1, stronger effect = lower value 0.986 | locus YNR052C, strain pop2, stronger effect = lower value 0.996 | locus YOL006C, strain TOP1, stronger effect = lower value 1.22 | locus YOL012C, strain htz1 1.19 | locus YOL147C, strain pex11, stronger effect = lower value 1 | locus YOR001W, strain rrp6, stronger effect = lower value 1.01 | locus YOR061W, strain CKA2, stronger effect = lower value 1.04 | locus YOR069W, strain VPS5, stronger effect = lower value 1.01 | locus YOR070C, strain gyp1, stronger effect = lower value 0.993 | locus YOR080W, strain dia2, stronger effect = lower value 0.977 | locus YOR083W, strain WHI5, stronger effect = lower value 1 | locus YOR106W, strain vam3, stronger effect = lower value 1 | locus YOR136W, strain idh2, stronger effect = lower value 1.01 | locus YOR144C, strain elg1, stronger effect = lower value 1 | locus YOR184W, strain ser1, stronger effect = lower value 1.05 | locus YOR231W, strain MKK1, stronger effect = lower value 1 | locus YOR265W, strain rbl2, stronger effect = lower value 0.96 | locus YOR270C, strain vph1, stronger effect = lower value 0.986 | locus YOR290C, strain snf2, stronger effect = lower value 0.921 | locus YOR316C, strain cot1, stronger effect = lower value 0.993 | locus YPL051W, strain arl3, stronger effect = lower value 1.01 | locus YPL078C, strain atp4, stronger effect = lower value 0.988 | locus YPL106C, strain sse1, stronger effect = lower value 0.944 | locus YPL240C, strain hsp82, stronger effect = lower value 0.981 | locus YPL256C, strain CLN2, stronger effect = lower value 0.978 | locus YPR119W, strain clb2, stronger effect = lower value 1 | locus YPR141C, strain kar3, stronger effect = lower value 1.01 | locus YPR163C, strain tif3, stronger effect = lower value 1 | locus YPR167C, strain met16, stronger effect = lower value 1.01 | strain wtn01, stronger effect = lower value 1.02
